Measured values: PubChem BioAssay (NCATS)
Inconclusive results are not listed. Active and inactive are the calls of the source. Unless noted, calls follow the shape of the dose curve; as a rule, active = well fitted curve in the direction sought with a large enough effect; inconclusive = small, poorly fitted or top-dose-only effect, or another doubt; inactive = no such curve, though single readings can be large; an effect the other way counts as inactive or inconclusive.

Legend:
[1] = Cell Viability - Jurkat (AID 426;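 active = dose-dependent loss of cell ATP signal giving a full or clear fitted curve, ranked by lower potency value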; also: potency is read from the fitted curve at half-maximal effect); conditions: qHTS
Procedure, shortened: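 Jurkat (clone E6-1, human T-cell leukemia) cells, 5000/well in complete medium, were exposed to compound for 40 hr at 37 °C. Viability was read as intracellular ATP by CellTiter-Glo luminescence; AC50 came from Hill fits of concentration-response data.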

[2] = Cell Viability - LYMP2-001 (AID 921); conditions: LYMP2-001 lymphoblastoid cell viability; series mostly up to 92.2 µM; also: nearly all actives have a fitted effect of over 70% in size
Procedure, shortened: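 CellTiter-Glo luminescence (intracellular ATP) after 24 hr compound exposure at 37 C, 2500 lymphoblastoid cells/well in complete medium. AC50 fitted with standard Hill equation; tetraoctylammonium bromide positive control.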

[3] = MultiTox-Fluor Cytotoxicity Assay - LYMP1-002 - Dead Cells (AID 960); conditions: LYMP1-002 lymphoblastoid cells, dead-cell protease fluorescence; series mostly up to 46.1 µM; also: nearly all actives have a fitted effect of over 60% in size
Procedure, shortened: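 Human lymphoblastoid cells (LYMP1-002), 2500/well in complete medium, were exposed to compounds for 16 hr at 37 C. Dead-cell protease activity was read as bis-AAF-R110 fluorescence (Ex/Em 485/520), normalized to DMSO and 15 uM tetraoctylammonium bromide; AC50 from Hill fits.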

[4] = Cell Viability - LYMP1-003 - Assay at 40 hr (AID 964); conditions: LYMP1-003 lymphoblastoid viability; series mostly up to 92.2 µM; also: nearly all actives have a fitted effect of over 60% in size
Procedure, shortened: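 Human lymphoblastoid LYMP1-003 cells, 2500/well in complete medium, rested 5 hr at 37 C, then exposed to compounds for 40 hr at 37 C. Viability read as intracellular ATP by CellTiter-Glo luminescence; AC50 from Hill fits of concentration-response data.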

[5] = Cell Viability - LYMP2-003 (AID 965); conditions: LYMP2-003 lymphoblastoid cell viability; series mostly up to 92.2 µM;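 also: cells exposed to compounds for 24 h before reading; nearly all actives have a fitted effect of over 50% in size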
Procedure, shortened: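 CellTiter-Glo luminescence (cellular ATP) after 24 h compound exposure at 37 C in complete medium; 2500 cells/well, 5 h settling beforehand. Concentration-response fitted to standard Hill equation for AC50. Tetraoctylammonium bromide served as positive control.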

[6] = Cell Viability - LYMP2-005 (AID 967); conditions: LYMP2-005 lymphoblastoid cell viability; series mostly up to 92.2 µM
Procedure, shortened: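 Steps: seed 2500 LYMP2-005 cells/well, incubate 5 h at 37 C, add compound, incubate 24 h at 37 C, add CellTiter-Glo, wait 30 min at RT, read luminescence. Concentration-response data fitted to Hill equation for AC50.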

[7] = Cell Viability - LYMP2-011 (AID 969); conditions: LYMP2-011 lymphoblastoid cells viability; series mostly up to 92.2 µM; also: nearly all actives have a fitted effect of over 60% in size
Procedure, shortened: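 Human lymphoblastoid cells (2500/well) were plated in complete medium, preincubated 5 hr at 37 C, then exposed to compounds for 24 hr at 37 C. Intracellular ATP was read by CellTiter-Glo luminescence, and AC50 came from Hill-equation concentration-response fits.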

[8] = Cell Viability - LYMP2-013 (AID 970); conditions: LYMP2-013 lymphoblastoid cells viability; series mostly up to 92.2 µM; also: nearly all actives have a fitted effect of over 55% in size
Procedure, shortened: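 Human lymphoblastoid cells, 2500/well, were preincubated 5 hr at 37 C, then treated with compounds for 24 hr at 37 C in complete medium. Intracellular ATP was read by CellTiter-Glo luminescence; AC50 from Hill-equation fits of concentration-response data.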

[9] = Cell Viability - LYMP2-017 (AID 972); conditions: LYMP2-017 lymphoblastoid cell viability; series mostly up to 92.2 µM; also: nearly all actives have a fitted effect of over 55% in size
Procedure, shortened: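 Human lymphoblastoid cells (2500/well) were seeded in complete medium, held 5 hr at 37 C, then exposed to compounds for 24 hr at 37 C. Intracellular ATP was read by CellTiter-Glo luminescence after 30 min at room temperature, with AC50 values from Hill-equation fits.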

[10] = Cell Viability - LYMP2-019 (AID 973); conditions: LYMP2-019 lymphoblastoid cell line viability; series mostly up to 92.2 µM; also: nearly all actives have a fitted effect of over 55% in size
Procedure, shortened: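 Human lymphoblastoid cells were seeded at 2500 cells/well, preincubated 5 hr at 37 C, then exposed to compounds for 24 hr at 37 C in complete medium. Intracellular ATP was measured by CellTiter-Glo luminescence; AC50 from Hill fits.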

[11] = Cell Viability - LYMP2-021 (AID 974); conditions: LYMP2-021 lymphoblastoid cells viability; series mostly up to 92.2 µM;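 also: compound exposure lasts 24 hours at 37 °C; nearly all actives have a fitted effect of over 55% in size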
Procedure, shortened: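 Human lymphoblastoid cells (2500/well) were preincubated 5 hr at 37 C, then exposed to compounds for 24 hr at 37 C in complete medium. Intracellular ATP was read by CellTiter-Glo luminescence; AC50 came from Hill-equation fits of concentration-response data.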

[12] = Cell Viability - LYMP2-023 (AID 975); conditions: LYMP2-023 lymphoblastoid cell viability; series mostly up to 92.2 µM
Procedure, shortened: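 Human lymphoblastoid cells (2500/well) were preincubated 5 hr at 37 C, then exposed to compounds for 24 hr at 37 C in complete medium. Cellular ATP was read by CellTiter-Glo luminescence, and AC50 came from Hill-equation fits.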

[13] = Cell Viability - LYMP2-010 (AID 981); conditions: LYMP2-010 lymphoblastoid cell viability, qHTS; series mostly up to 92.2 µM; also: nearly all actives have a fitted effect of over 55% in size
Procedure, shortened: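 Human lymphoblastoid LYMP2-010 cells (2500/well) were preincubated 5 hr at 37 C, then exposed to compounds for 24 hr at 37 C in complete medium. Intracellular ATP was measured by CellTiter-Glo luminescence after 30 min at room temperature; AC50 from Hill-fitted concentration-response.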

[14] = Cell Viability - LYMP2-014 (AID 983); conditions: LYMP2-014 lymphoblastoid cells, viability qHTS; series mostly up to 92.2 µM; also: nearly all actives have a fitted effect of over 50% in size
Procedure, shortened: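 Human lymphoblastoid cells (2500/well) were pre-incubated 5 hr at 37 C, then exposed to compounds in complete medium for 24 hr at 37 C. Intracellular ATP was read by CellTiter-Glo luminescence after 30 min at room temperature; AC50 from Hill fits.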

[15] = Cell Viability - LYMP2-016 (AID 984); conditions: LYMP2-016 lymphoblastoid cell viability, qHTS; series mostly up to 92.2 µM; also: nearly all actives have a fitted effect of over 55% in size
Procedure, shortened: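 qHTS, 1536-well: 2500 LYMP2-016 cells/well, 5 hr 37 C, compound added, 24 hr 37 C, CellTiter-Glo 30 min RT, luminescence. Tetraoctylammonium bromide positive control. AC50 via Hill fit.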

[16] = Cell Viability - LYMP2-020 (AID 986); conditions: series mostly up to 92.2 µM; also: nearly all actives have a fitted effect of over 55% in size
Procedure, shortened: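 Human lymphoblastoid cells, 2500/well, were pre-incubated 5 hr at 37 C, then exposed to compounds for 24 hr at 37 C in complete medium. Intracellular ATP was read by CellTiter-Glo luminescence, and AC50 was derived by Hill fitting of concentration-response data.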

[17] = Cell Viability - LYMP2-022 (AID 987); conditions: LYMP2-022 lymphoblastoid cell viability; series mostly up to 92.2 µM; also: nearly all actives have a fitted effect of over 55% in size
Procedure, shortened: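 Human lymphoblastoid cells, 2500/well, preincubated 5 hr at 37 C, then exposed to compounds over a concentration range for 24 hr at 37 C in complete medium. Viability read as intracellular ATP by CellTiter-Glo luminescence after 30 min at room temperature; AC50 from Hill fits.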

[18] = Cell Viability - LYMP2-024 (AID 988); conditions: LYMP2-024 lymphoblastoid cell viability; series mostly up to 92.2 µM; also: nearly all actives have a fitted effect of over 60% in size
Procedure, shortened: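 Human lymphoblastoid cells (2500/well) in complete medium were preincubated 5 hr at 37 C, then exposed to compounds for 24 hr at 37 C. Intracellular ATP was read by CellTiter-Glo luminescence; AC50 from Hill-equation fits of concentration-response data.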

[19] = qHTS assay for small molecule disruptors of the mitochondrial membrane potential - 1 hr assay (AID 651754; calls by dose curve; also: nearly all actives have a fitted effect of over 35% in size; also: potency is read from the fitted curve at half-maximal effect); conditions: series mostly up to 92.2 µM
Procedure, shortened: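 HepG2 cells, attached overnight at 37C, were exposed to compound or DMSO vehicle for 1 hr at 37C, 5% CO2, then stained with Mito-MPS dye for 30 min. Red aggregate versus green monomer fluorescence reports membrane potential.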

[20] = target: Tumor necrosis factor (Homo sapiens) (UniProt P01375); assay: qHTS assay to identify small molecules that stimulate Tumor Necrosis Factor-alpha (TNF-alpha) secretion (AID 651757; active = well fitted curve in the direction sought with a large enough effect in the signal ratio; the % refers to the signal ratio); conditions: Human cells, HTRF 665/615 ratio; series mostly up to 92.2 µM
Procedure, shortened: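 THP-1 cells were exposed to compounds for 17 hrs at 37 C, after which secreted TNF-alpha was measured by homogeneous HTRF (TR-FRET) using cryptate- and XL665-labeled anti-TNF-alpha antibodies, read after 3 hr at room temperature.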

Measured: Potency

Tumor necrosis factor (Homo sapiens), sequence (P01375 whole entry, looked up): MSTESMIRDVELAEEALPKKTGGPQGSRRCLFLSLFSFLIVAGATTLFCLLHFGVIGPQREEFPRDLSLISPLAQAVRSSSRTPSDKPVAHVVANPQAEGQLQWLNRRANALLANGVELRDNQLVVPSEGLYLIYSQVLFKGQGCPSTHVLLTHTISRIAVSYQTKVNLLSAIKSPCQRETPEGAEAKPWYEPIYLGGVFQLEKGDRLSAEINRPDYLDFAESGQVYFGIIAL

CC(C)(c1ccccc1)c1ccc(O)cc1
active: [19] 26.6 µM
inactive: [1] > 92 µM | [2] | [3] | [4] | [5] | [6] | [7] | [8] | [9] | [10] | [11] | [12] | [13] | [14] | [15] | [16] | [17] | [18] | [20]

C[N+](C)(C)Cc1ccccc1
inactive: [1] > 92 µM | [2] | [4] | [5] | [6] | [7] | [8] | [9] | [10] | [11] | [12] | [13] | [14] | [15] | [16] | [17] | [18] | [19] | [20]

c1nc[nH]n1
inactive: [1] > 92 µM | [2] | [3] | [4] | [6] | [7] | [8] | [9] | [10] | [11] | [12] | [13] | [14] | [15] | [16] | [17] | [18] | [19] | [20]

Nc1ccccc1Cl
inactive: [1] > 92 µM | [2] | [3] | [4] | [5] | [6] | [7] | [8] | [9] | [10] | [11] | [12] | [13] | [14] | [15] | [16] | [17] | [18] | [19] | [20]

C1CCC2CCCCC2C1 (configuration not stated)
inactive: [1] > 92 µM | [2] | [3] | [4] | [5] | [6] | [7] | [8] | [9] | [10] | [11] | [12] | [13] | [14] | [15] | [16] | [17] | [18] | [19] | [20]

CCN(CC)c1ccccc1
inactive: [1] > 92 µM | [2] | [3] | [4] | [5] | [6] | [7] | [8] | [9] | [10] | [11] | [12] | [13] | [14] | [15] | [16] | [17] | [18] | [19] | [20]

CC(O)CCl (configuration not stated)
inactive: [1] > 92 µM | [2] | [3] | [4] | [5] | [6] | [7] | [8] | [9] | [10] | [11] | [12] | [13] | [14] | [15] | [16] | [17] | [18] | [19] | [20]

CN=C=S
inactive: [1] > 92 µM | [2] | [3] | [4] | [5] | [7] | [8] | [9] | [10] | [11] | [12] | [13] | [14] | [15] | [16] | [17] | [18] | [19] | [20]
